Compound activity: PubChem BioAssay, National Center for Advancing Translational Sciences (NCATS)
CHX counter: Cycloheximide Counterscreen for Small Molecule Inhibitors of Shiga Toxin | max response, % | cell reporter, cycloheximide protein synthesis inhibition counterscreen | 12% of 300,000 active; in the data active = max response mostly above about 13%, no sharp cut-off; inactive = mostly below about 14%; note: read at 38.3 µM for the half of the compounds with a filed dose; 0% is about no effect
LASV entry inh: qHTS for Inhibitors of binding or entry into cells for Lassa Virus. Lassa virus pseudotype entry inhibition, cell reporter. Potency, µM (doses to about 37.9 µM), without a hit: at the highest dose activity change, negative = inhibition, most hits filed as inhibitors. 1.2% of 300,000 active. AID 540256, 2011; calls by dose curve; tested in HEK293 cells; note: potency is the fitted concentration of half-maximal effect; % is set by controls: 0 for no effect and ±100 for the full control effect; nearly all actives have a fitted effect of over 50% in size
VACV Venus inh: qHTS for Stage-Specific Inhibitors of Vaccinia Orthopoxvirus: Venus Reporter Primary qHTS. Potency, µM (series often up to 36.5 µM), without a hit: top-dose activity change, negative = inhibition, hits mostly inhibitors. AID 720580, 2013. 0.46% of 330,000 active. Vaccinia virus Venus reporter expression, fluorescence; calls by dose curve; tested in A549 cells; note: potency is the fitted concentration of half-maximal effect; % is set by controls: 0 for no effect and ±100 for the full control effect; nearly all actives have a fitted effect of over 30% in size
Shiga toxin inh: A qHTS for Small Molecule Inhibitors of Shiga Toxin | Vero cells, Shiga toxin protein synthesis inhibition reporter | inhibition, % at 38.7 µM | 9.2% of 290,000 active | AID 2315, 2010; in the data active = inhibition mostly above about 28%, no sharp cut-off; inactive = mostly below about 43%; note: 0% is about no effect
Marburg entry inh: qHTS for inhibitors of binding or entry into cells for Marburg Virus; AID 540276, 2011; 1.8% of 300,000 active; Marburg virus pseudotyped entry inhibition, cell reporter; Potency, µM (doses to about 37.8 µM), for inactives: at the highest dose activity change, negative = inhibition, most hits filed as inhibitors; calls by dose curve; tested in HEK293 cells; note: potency is the fitted concentration of half-maximal effect; % is set by controls: 0 for no effect and ±100 for the full control effect
VACV mCherry inh: qHTS for Stage-Specific Inhibitors of Vaccinia Orthopoxvirus: mCherry Reporter Primary qHTS; Vaccinia virus mCherry reporter infection, fluorescence; Potency, µM (doses to about 36.5 µM), for inactives: at the top dose activity change, negative = inhibition, most hits filed as inhibitors; 0.63% of 310,000 active; calls by dose curve; tested in A549 cells; note: potency is the fitted concentration of half-maximal effect; % is set by controls: 0 for no effect and ±100 for the full control effect; nearly all actives have a fitted effect of over 35% in size
The depositor's hits bear a star; i = inactive; ? = inconclusive; nt = no result shown; + = active, no number; [ ] = another dose, or the depositor's remark. This excerpt belongs to a sample that is enriched for hits.

SMILES	CHX counter	LASV entry inh	VACV Venus inh	Shiga toxin inh	Marburg entry inh	VACV mCherry inh
COc1ccc(-c2nnn3c2nc(NCc2ccc(C)cc2)c2ccccc23)cc1	nt	10.2%[46.1 µM]	-0.4%	nt	9.6%[46.1 µM]	-1.0%
CCCc1ccc(-c2ccc(C(=O)Oc3ccc(Br)cc3)cc2)nc1	nt	27.1%[46.1 µM]	4.2%	nt	nt	10.2%
Cc1ccc2c(c1)C(N1CCCC1=O)CC(c1ccco1)N2 (stereo unspecified)	53.3*	?	-22.4%	91.8*	?	-24.7%
Cc1cccc(-n2c(SCC(=O)NCc3ccco3)nc3ccccc3c2=O)c1	2.2	6.2%	nt	11.6	?	nt
COc1cc2c(NC3CCN(C)CC3)nc(N3CCCN(C)CC3)nc2cc1O	nt	nt	-12.6%	nt	nt	i
O=[N+]([O-])c1cccnc1N1CCN(c2ccccc2F)CC1	18.0*	-9.5%	-10.0%	26.5	8.0%	i
O=C(Nc1ccc([N+](=O)[O-])cc1)c1cc2ccccc2nc1Cl	20.1*	-0.1%	-1.2%	8.3	?	6.5%
CCOc1ccc2[nH]c3c(=O)n(CCc4ccc(OC)cc4)cnc3c2c1	-3.3	?	2.2%	23.1	7.0%[46.1 µM]	71.4%
CC(=O)Nc1nc(-c2ccc(Cl)cc2)nc(C)c1C(C)=O	20.9*	7.1%	nt	17.6*	-0.4%	nt
CN(C)c1ccc(N2C(=NC(=O)CCc3ccccc3)SC3CS(=O)(=O)CC32)cc1 (stereo unspecified)	18.7*	nt	nt	24.3	nt	nt
CCN1CCN(C(=O)c2cnn(-c3ncc4c(n3)-c3ccccc3CCC4)c2COC)CC1	nt	nt	-18.5%	nt	nt	-1.2%
Cc1ccccc1CNCCCSc1nnnn1-c1ccccc1	nt	-2.3%[46.1 µM]	-6.3%	nt	9.3%[46.1 µM]	-11.1%
Cc1ccc(C)c(S(=O)(=O)N2CCCOC2CNC(=O)C(=O)NCCN2CCOCC2)c1 (stereo unspecified)	4.3	-2.6%	-16.6%	-2.3	9.1%	-1.2%
CN(CC(=O)Nc1ccc(F)c(F)c1F)C(=O)CCc1nc2sc3c(c2c(=O)[nH]1)CCCC3	nt	-10.8%	8.6%	nt	-0.6%[46.1 µM]	-2.9%
CN(C)c1ccc(/C=C/c2ccnc3ccc(Br)cc23)cc1	nt	nt	10.8%	nt	nt	?
O=C(C1CC(=O)N(C2CCCCC2)C1)N1CCC2(CC1)OCCO2 (stereo unspecified)	13.4*	9.1%	-6.8%	31.6	8.6%	nt
COC(c1ccccc1)c1nnc(CCC(=O)NC2CCCCC2)o1 (stereo unspecified)	17.3*	18.3%[46.1 µM]	-5.8%	25.9	0.2%[46.1 µM]	i
Nc1nc(-c2ccccc2)nc(-c2ccccc2O)n1	nt	-4.9%	?	nt	-18.0%	?
O=C(c1cnc(N2CCOCC2)c2ccccc12)N1CCN(c2ccc(F)cc2)CC1	nt	-6.8%[46.1 µM]	-16.5%	nt	nt	-21.5%
COc1ccc(C(=O)NCCCN2CCCC2=O)cc1	9.1	12.4%	3.0%	11.9	5.4%[46.1 µM]	-3.0%
Cc1cccc(Nc2nc(NCc3ccco3)nc(N)c2[N+](=O)[O-])c1	5.3	?	0.0%	7.4	5.62µM*	-14.9%
O=C(Nc1ccc(CN2CCS(=O)(=O)CC2)cc1)c1ccc(Cl)cc1	15.6*	-21.1%	-6.9%[7.34 µM]	37.8	-18.8%[46.1 µM]	-14.8%[7.34 µM]
O=C(O)/C=C/C(=O)NNC(=O)c1cccc(Br)c1	25.0*	-1.5%	-3.8%	38.6*	23.8%	-10.1%
C/C(=N\NC(=O)c1ccc(Cn2cc(Br)cn2)o1)c1ccc(NC(=O)c2ccoc2C)cc1	38.7*	-24.7%	?	65.1*	?	?
Cc1ccc(O)c(Nc2c3ccccc3nc3ccccc23)c1	20.9*	?	?	33.4*	?	?
SMILES	CHX counter	LASV entry inh	VACV Venus inh	Shiga toxin inh	Marburg entry inh	VACV mCherry inh
COc1ccc(CNC(=O)CN(Cc2ccccc2)S(=O)(=O)c2ccc(Cl)cc2)cc1	2.8	-18.1%	nt	7.9	-11.7%	nt
Cc1cc(NC(=O)CSc2nc3c(cc2C#N)CCC3)no1	28.7*	?	-2.7%	97.1*	?	i
O=C(c1ccc(F)cc1)N1CCC(c2ccccc2)C1 (stereo unspecified)	41.4*	-7.9%	-20.4%	67.8*	-13.6%[46.1 µM]	i
Cc1cc(C)n(-c2nc3ccccc3c(=O)n2OCc2ccc(F)cc2)n1	18.5*	1.6%	-20.0%	22.5	6.0%	nt
O=C(NCc1cccs1)c1cc(-c2cccc(Cl)c2)on1	25.6*	9.6%	nt	43.6*	?	nt
Fc1ccc(-c2cnc(-c3cccs3)o2)cc1	42.0*	-2.0%	-13.5%	134.5*	11.0%	-20.8%
Nc1nc(COc2ccccc2)cs1	14.0	12.0%	-10.7%	33.6	15.6%	i
CCCSc1ncc(Cl)c(C(=O)Nc2nc3ccc(OCC)cc3s2)n1	nt	17.7%[46.1 µM]	-9.5%	nt	2.0%[46.1 µM]	-15.4%
CC1(C)SC(=S)N(/N=C/c2ccccc2)C1N(O)C(=O)Nc1ccc([N+](=O)[O-])cc1 (stereo unspecified)	14.3	0.0%	?	31.4	17.8µM*	?
O=S(=O)(Nc1ccc(-c2cn3ccsc3n2)cc1)c1ccc2c(c1)OCCO2	12.2	-1.4%	-16.8%	68.9*	-5.0%	-28.2%
CC(C)c1ccc(N=c2c([N+](=O)[O-])nn(-c3ccc4c(c3)OCCO4)n2O)cc1	14.1*	10.1%	-27.5%	16.8	-1.7%	?
CC(CC(C)(C)C)CP(=O)(O)CC(C)CC(C)(C)C (stereo unspecified)	-7.8	nt	nt	-20.4	nt	nt
COc1ccc(Cn2c(C(=O)O)c(CNC3CCC(C)CC3)c3ccc(C)cc32)cc1 (stereo unspecified)	nt	18.5%[46.1 µM]	-22.2%	nt	nt	-11.4%
COc1ccc(-c2nc3ccccc3n3c(-c4ccccc4)c4c(=O)n(C)c(=O)n(C)c4c23)cc1	nt	?	7.7%	nt	14.2%[46.1 µM]	-6.9%
CC(=O)C1=C(S(=O)(=O)c2ccc(C)cc2)CS(=O)(=O)C1	20.1*	-10.1%[46.1 µM]	-1.4%	29.2	-2.8%[46.1 µM]	i
O=C(CN(C(=O)c1csnn1)c1ccc(F)c(Cl)c1)NC1CCCC1	-7.6	7.5%	4.1%	-6.1	-2.4%[46.1 µM]	-8.6%
Cc1cc(Cl)c2oc(C(=O)NCCC3CCCCO3)c(C)c2c1 (stereo unspecified)	21.7	?	-14.5%	86.8*	?	i
Cc1c(F)cccc1NS(=O)(=O)c1cccs1	nt	10.6%[46.1 µM]	-16.8%	nt	nt	-4.8%
CCOC(=O)C1CCN(c2ccc(-c3cccs3)nn2)CC1	36.7*	1.1%[46.1 µM]	-4.3%	98.7*	14.6%[46.1 µM]	-23.8%
C/C(CC(=O)Nc1ccc(C)c(Cl)c1)=N\NC(=O)c1cccc(O)c1	56.9*	-6.5%	-21.9%	55.6*	0.2%	-3.6%
c1cncc(C2Nc3ccccc3-c3nc4ccccc4n32)c1 (stereo unspecified)	30.5*	-12.7%	-20.5%	29.2*	-2.9%	?
O=C(COC(=O)c1ccc2c(c1Cl)C(=O)c1ccccc1C2=O)NC1CC1	31.3*	-5.5%	nt	39.3*	-33.0%	nt
COc1ccc2c(c1)c1c(c(=O)n(-c3ccccc3C)c(=O)n1C)n2C	nt	5.5%[46.1 µM]	4.5%	nt	nt	-4.8%
CCCOc1ccc(-c2nnc(-c3ccncc3)o2)cc1	21.0*	-0.7%	nt	84.3*	4.5%	nt
O=C(Nc1ccc2c(c1)OC1(CCCC1)O2)C1CC1	17.0*	-0.5%	-11.8%	41.8	4.6%	-15.8%
O=[N+]([O-])c1ccc(NCCNCCOc2nonc2-c2ccccc2)c([N+](=O)[O-])c1	2.6	4.2%	-10.7%	-6.5	-4.1%[46.1 µM]	-9.1%
CC(C)CC(=O)N1CCN(S(=O)(=O)c2ccc(Cl)cc2)CC1	-0.4	-12.8%	-6.2%	-8.9	-17.3%[46.1 µM]	i
